Compound activity: PubChem BioAssay, The Scripps Research Institute Molecular Screening Center
The list is not random: actives were taken first. Their share in the collection is about 0.83%.
LRH-1 inv ag: inverse agonists of human LRH-1 (NR5A2) | O00482 | AID 602396 | 360,000 tested, 0.13% active | inhibition, % at 3.6 µM | HEK293T StAR-luciferase reporter, LRH-1 transfected, 24 h;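 active = inhibition above the mean inhibition of all tested compounds plus 3 SD, cut at about 73% in these data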
NCOA1 inh: inhibits human SRC1 coactivator; HEK293 GAL4-SRC1 luciferase reporter, luminescence; 360,000 tested, 0.12% active; inhibition, % at 3.6 µM; AID 588354; Q15788;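 active = inhibition above the campaign mean plus 3 SD, with each screening campaign given its own cutoff, cut at about 60% in these data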
NR2F2 inh: NR2F2 (human) inhibition, primary screen | P24468 | inhibition, % at 8.6 µM | 370,000 tested, 0.7% active | HEK293T NGFI-A luciferase reporter, luminescence | AID 686940;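 active = inhibition above a per-plate cutoff, mean inhibition of test wells between control levels plus 3 SD, cut at about 38% in these data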;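 note: cells cotransfected with COUP-TFII expression vector driving the NGFI-A reporter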
NCOA2 inhibitor: human SRC2 (NCOA2) inhibition. AID 651957. HEK293 GAL4-SRC2 luciferase reporter, luminescence. inhibition, % at 9 µM. 370,000 tested, 0.17% active. Q15596;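 active = inhibition above the mean inhibition of all tested compounds plus 3 SD, set per campaign, cut at about 52% in these data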
NCOA3 inh: inhibits human SRC3 coactivator. inhibition, % at 3.6 µM. AID 588352. Q9Y6Q9. HEK293 GAL4-SRC3 luciferase reporter, luminescence. 360,000 tested, 0.17% active;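 active = inhibition above a per-campaign cutoff, the mean of all compounds plus 3 SD, cut at about 60% in these data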;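 note: higher means less SRC3-driven luciferase light from the GAL4 reporter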
VP16 Luc counter: VP16 inhibition counter-screen for COUP-TFII. shares compounds with NR2F2 inh. HEK293 Gal4-VP16 luciferase reporter, luminescence. inhibition, % at 8.5 µM. 2,500 tested, 25% active. AID 687007; in the data active = inhibition above about 13%
COUP-TFII conf: COUP-TFII (NR2F2) inhibition, confirmation assay; inhibition, % at 8.5 µM; shares compounds with NR2F2 inh; 2,500 tested, 45% active; HEK293 NGFI-A luciferase reporter, luminescence;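 active = mean inhibition over three repeats above a set limit taken from the earlier primary screen, cut at about 38% in these data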
Numbers stand for hits; – = inactive; · = no result given; ! = not active in a repeat.

SMILES	LRH-1 inv ag	NCOA1 inh	NR2F2 inh	NCOA2 inhibitor	NCOA3 inh	VP16 Luc counter	COUP-TFII conf
CN1C(=O)c2cc(NC(=O)C3CC3)ccc2OC[C@H]2O[C@@H](CC(=O)NC3CCC3)CC[C@@H]21	·	·	–	–	·	·	·
Cc1cc(C)cc(C(=O)OCCN2CCN(C3CN(Cc4cn(Cc5ccc([N+](=O)[O-])cc5)nn4)S(=O)(=O)C3)CC2)c1 (stereo unspecified)	·	·	–	–	·	·	·
O=C(c1cc(COc2ccc3ncccc3c2)on1)N1CCC[C@H]1CO	–	–	38	–	–	–	–
CC1CN(c2nc3ccccc3nc2SCC(=O)N2CCN(S(=O)(=O)c3ccc(F)cc3)CC2)CC(C)O1 (stereo unspecified)	·	·	–	–	·	·	·
COc1ccc(NC(=O)/C=C/c2ccc(S(=O)(=O)N3CCOCC3)cc2)cc1	–	–	–	–	–	·	·
O=C(Nc1cc(Sc2ccccn2)cc([N+](=O)[O-])c1)c1cccc(F)c1	–	–	42	–	–	–	–
COc1cc(-c2cnc3c(NC=O)cc(-c4cccc(C(F)(F)F)c4)cn23)cc(OC)c1OC	–	–	41	–	–	–	–
Cc1nn(C)c(C)c1CN(Cc1nc(CCC(C)C)no1)C(C)C	–	–	66	–	–	–	62
COc1ccc(-c2nnc(SCC(=O)NN=Cc3c(O)ccc4ccccc34)n2-c2ccc(OC)cc2)cc1	·	·	–	–	·	·	·
O=C(Nc1nncs1)c1cc2c(s1)CCC2	–	–	–	–	–	·	·
CC(=O)C1=C(C)N(Cc2ccc(F)cc2)C(=S)NC1c1ccccc1 (stereo unspecified)	·	·	–	–	·	·	·
Cc1ccc(CC(=O)Nc2ccncc2)cc1	–	–	55	–	–	–	–
COc1ccc([C@H]2CC(=O)C=C(c3ccc(Oc4ccccc4)cc3)C2)cc1OC	–	–	44.2	–	–	–	–
Cc1cc(C(=O)COC(=O)c2cccc(NS(C)(=O)=O)c2)c(C)n1CC1CCCO1 (stereo unspecified)	–	–	72	–	–	–	57
Cc1ccc(S(=O)(=O)N2CCC(=O)N(CCOCc3ccc(C(F)(F)F)cc3)CC2)cc1	–	–	51	–	–	–	38
CCCOc1ccc(CSc2nc3ccccc3[nH]2)cc1	–	–	38.0	–	–	–	–
O=S(=O)(C/C(=C/CO)S(=O)(=O)c1ccccc1)c1ccccc1	–	–	76	72	–	38	58
c1ccc(CCn2nnc(-c3ccc(N4CCOCC4)cc3)n2)cc1	·	·	–	–	·	·	·
CCN(CC)c1nc(C=Cc2ccc(N(C)C)cc2)c2nccnc2n1	–	–	88	66	–	–	–
COc1ccccc1C(=O)Nc1nc2ccccc2[nH]1	84	84	98	94	80	87	100
CCOc1cc(/C=C2\CN(C)C/C(=C\c3ccc(O)c(OCC)c3)C2=O)ccc1O	–	–	78	–	–	57	82
COC(=O)c1ccc(C=NNC(=O)c2cc(-c3ccc(C)c(C)c3)n[nH]2)cc1	·	·	–	–	·	·	·
COc1cccc(CN(C)C(=O)CNC(=O)c2ccc(-c3ccccc3)cc2)c1OC	–	–	58	–	–	–	47
Cc1ccc(NC(=O)NNC(=O)CCn2nc(C)c([N+](=O)[O-])c2C)cc1C	·	·	–	–	·	·	·
COc1ccc(-c2noc(CCCC(=O)NC3CCCC3)n2)cc1	–	–	53.9	52.8	–	–	–
SMILES	LRH-1 inv ag	NCOA1 inh	NR2F2 inh	NCOA2 inhibitor	NCOA3 inh	VP16 Luc counter	COUP-TFII conf
CC(C)Nc1ncnc2c1ncn2[C@H]1CN(Cc2ccc(-c3ccccc3)cc2)C[C@@H](CO)O1	–	–	49	–	–	–	–
O=C(CN1C(=O)CCC1=O)c1ccc(-c2ccccc2)cc1	–	–	–	–	–	·	·
COc1ccccc1C(=O)N1CCC(Oc2cccnc2)CC1	·	·	–	–	·	·	·
CCc1ccc(C(=O)OCC(=O)c2c(N)n(CC(C)C)c(=O)n(C)c2=O)cc1	–	–	47	–	–	–	–
O=S1(=O)c2ccc(N3CCN(Cc4ccccc4F)CC3)cc2Oc2ccccc2CN1Cc1cn(Cc2ccc(F)cc2)nn1	·	·	–	–	·	·	·
CCCN(CCC)c1ncnc2nc[nH]c12	–	–	–	–	65.3	·	·
COc1cccc2c1[C@H](/C=C/c1ccccc1)[C@@H]([C@H](O)CO)OC2	·	·	–	–	·	·	·
COc1cc(NS(=O)(=O)c2ccc(C)cc2C)cc(OC)c1OC	–	–	45	–	–	–	40
O=C(C1CCCN(S(=O)(=O)c2cccs2)C1)N1CCN(Cc2ccccc2)CC1 (stereo unspecified)	·	·	–	–	·	·	·
CCOC(=O)N1CCN(C(=O)C[C@H]2C[C@@]3(C(=O)OCC)CCCC4=C3N(CCC4)C2=O)CC1	·	·	–	–	·	·	·
FC(F)(F)c1cnc(NNC(=S)Nc2ccccc2Cl)c(Cl)c1	–	–	42	–	–	18	–
O=C(Nc1ccc(CN2CCS(=O)(=O)CC2)cc1)c1ccc(F)cc1	–	–	–	–	–	·	·
O=C(Nc1nccs1)c1cc2c(s1)CCCCC2	–	–	42	58	–	–	–
COc1ccc(CCNC(=O)c2ccc(Cl)c(S(=O)(=O)N3CCCCCC3)c2)cc1	–	–	63	–	–	–	41
c1cncc(CNc2ncnc3ccc(-c4ccoc4)cc23)c1	–	–	38	–	–	–	–
CC1CNCCN1S(=O)(=O)c1cccc2cnccc12 (stereo unspecified)	–	–	41.3!	–	–	–	–
COc1ccc(NC(=O)C(Cl)=C(Cl)Cl)cn1	–	–	–	–	–	·	·
Cc1ccc(NC(=O)c2ccc(Nc3c([N+](=O)[O-])cc([N+](=O)[O-])cc3[N+](=O)[O-])cc2)cc1	–	–	70	–	–	–	47
Cn1c(N=Nc2ccccc2)nc2ccccc21	–	–	–	–	–	·	·
CCc1c(C)nc2ncnn2c1NCCc1ccc(OC)c(OC)c1	–	–	–	–	–	·	·
CCC[C@H]1[C@@H](NC(=S)Nc2ccccc2Cl)CC[C@@]23CCCN2C(=O)CCC[C@@H]13	·	·	–	·	·	·	·
CC1Cc2ccccc2N1c1ncnc(N)c1[N+](=O)[O-] (stereo unspecified)	–	66	47	72	64	21	–
Cc1ccc(NC(=O)c2cc(S(=O)(=O)NCCC3=CCCCC3)ccc2F)cc1F	–	–	40	–	–	–	40
